Source: PubChem BioAssay AID504332 (National Center for Advancing Translational Sciences (NCATS), 2011)
Several values for one entry are separate records, joined by “and”; a condition that tells them apart may be missing. Equal entries are not always repeated. Screen size: about 350,000 compounds; about 31,000 (8.9%) were called active. About 15% were inconclusive and are not listed. For the sample, actives were picked, then their nearest neighbours and some compounds at random. Unmarked numbers belong to inactive results. The call rests on the fitted dose curve; in most records, active means well fitted inhibition curve with a large enough effect; inconclusive means small, poorly fitted or top-dose-only effect; inactive means no such curve, though single readings can be large or run the other way.

The compounds below were run against Histone-lysine N-methyltransferase EHMT2 (Homo sapiens) (UniProt Q96KQ7) (assay: qHTS Assay for Inhibitors of Histone Lysine Methyltransferase G9a). Settings: G9a H3K9 monomethylation, AlphaScreen, 2 h; series mostly up to 102 µM; activity, negative = inhibition: at the top concentration.
From the text: Methylated lysines, on the N-terminal tails of histone proteins serve as epigenetic markers to recruit factors that can then modify local chromatin structure to lead to functional consequences. G9a and other members of the SUV39 family of the SET domain-containing superfamily of histone lysine methyltransferases (HMT) have been identified to specifically methylate Lys9 of histone H3 (H3K9). G9a catalyzes the mono- and di-methylation of H3K9 in mammalian euchromatic regions, where the resulting H3K9me2 is indicative of transcriptional repression. […] The inhibition of G9a will result in transcriptional activation and work synergistically with DNA methyltransferase and histone deacetylase inhibitors, to kill cancer cells. This qHTS assay for identification of G9a inhibitors is a chemiluminescence based AlphaScreen (PerkinElmer). Methylation of biotinylated-histone peptide is measured through specific antibody-based detection, in conjunction with streptavidin-coated donor and anti-IgG antibody-coated acceptor beads. The method is particularly well suited for detection of inhibitors acting by the desired histone peptide competitive mechanism and is applicable to testing other HMTs. Although AlphaScreen has significant advantages with its utility in a variety of epigenetic target assays, the primary screening data provided in this deposition should be used with caution due to the prevalence of screening artifacts. An AlphaScreen counterscreen is highly recommended to be run against any putative actives to eliminate non specific artifacts. Alternatively, one can use other AlphaScreen assays in PubChem to filter out promiscuous hits. Quinn et al. A chemiluminescence-based method for identification of histone lysine methyltransferase inhibitors. Mol Biosyst 6(5): 782-8. 2010. PMID: 20567762 [2] Baell,Holloway. New substructure filters for removal of pan assay interference compounds (PAINS) from screening libraries and for their exclusion in bioassays. J Med Chem. 53(7):2719-40. 2010. PMID: 20131845 NIH Molecular Libraries Probe Production Network [MLPCN] NIH Chemical Genomics Center [NCGC] Structural Genomics Consortium (SGC) NIH Grant: 5U54 MH084681-02
To each well of a 1,536w plate, 2ul of HMT enzyme (final 20nM) were added, using a nanoliter dispenser. The G9a- and GLP-inhibitor BIX-01294 (CID: 25150857) are used as an intraplate control, with a 16-point titration in duplicate. A Kalypsys pin-tool transferred 23nl of library compound solution in DMSO to each well. Following a 15 min incubation of enzyme with compounds at room temperature, 1ul mixture of b-H3K9 peptide substrate (final 500nM) and SAM cofactor (final 20uM) were added. Reactions were allowed to proceed at room temperature for 2 hours. Methylated b-H3K9 peptide product was detected with 0.5 ug/mL rabbit polyclonal anti-monomethyl histone H3K9 antibody (Abcam Inc., Cambridge, MA) and 20 ug/mL each streptavidin-coated donor and anti-rabbit IgG acceptor AlphaScreen beads. Antibody and beads were added in a 1ul dispense, for a final volume of 4ul, and plates were incubated, protected from the light, for 10 min at room temperature. Microplates were then read on an EnVision multilabel plate reader using the 1,536 plate HTS AlphaScreen aperture (excitation time 80 ms, measurement time 240 ms).
Further: nearly all actives have a fitted effect of over 75% in size.
On the % scale 0 is the no-effect control and ±100 the full control effect; potency means the concentration at half of the fitted maximal effect.

Sequence of Histone-lysine N-methyltransferase EHMT2 (Homo sapiens) (Q96KQ7 913-1193 limits assumed): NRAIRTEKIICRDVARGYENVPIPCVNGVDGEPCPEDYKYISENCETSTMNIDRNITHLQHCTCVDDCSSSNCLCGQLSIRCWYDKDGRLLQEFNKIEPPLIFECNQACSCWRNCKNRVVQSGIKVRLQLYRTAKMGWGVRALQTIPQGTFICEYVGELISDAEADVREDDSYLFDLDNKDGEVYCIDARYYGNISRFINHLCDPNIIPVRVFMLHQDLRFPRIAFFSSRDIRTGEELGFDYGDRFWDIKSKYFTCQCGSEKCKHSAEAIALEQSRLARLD

| Structure (SMILES) | Potency | activity, negative = inhibition |
| --- | --- | --- |
| COC(=O)COc1cc(C)cc2oc(=O)c3c(c12)CCCC3 |  | inactive |
| Cc1nc2nc(C)c(CCC(=O)N3CCC4(CC3)OCCO4)c(C)n2n1 |  | 2.74% [at 59 µM] |
| CCOc1ccc(C2SCC(=O)Nc3c2c(C)nn3C2CCOC(C)(C)C2)cc1 (centres undefined) |  | -15.8% |
| CCOc1cccc(=NC2CCCCC2)c2c(C)[nH]c(C)c12 |  | 40.3% [at 12.7 µM] |
| C[C@@]12CC[C@H]3[C@@H](CC[C@]4(O)C[C@H](O)CC[C@@]34C=O)[C@]1(O)CC[C@@H]2C1=CC(=O)OC1 |  | 21.4% [at 21.5 µM] |
| COc1ccc(-c2nc(CS(=O)CC(=O)N3CCC4(CC3)OCCO4)c(C)o2)cc1 (centres undefined) |  | -4.28% [at 12.7 µM] |
| CC(C)c1ccc(-n2c(O)c(/C=N/N3CCOCC3)c(=O)[nH]c2=S)cc1 | 50.1 µM (active) |  |
| O=c1[nH]c(=O)n(-c2ccccc2)c(O)c1C=NC12CN3CN(CN(C3)C1)C2 |  | -22.5% |
| O=C1C2(Cl)C3(Cl)C4(Cl)C(Cl)(Cl)C5(Cl)C3(Cl)C1(Cl)C5(Cl)C24Cl (centres undefined) |  | -1.92% [at 0.501 µM] |
| COc1ccc(S(=O)(=O)NCc2ccc(C(=O)N3CCC4(CC3)OCCO4)cc2)cc1 |  | 7.61% [at 59 µM] |
| CC(=O)N(C1=NCCCS1)c1ccccc1F |  | 1.9% |
| CC[N+](C)(CC)CCC[n+]1c(-c2ccccc2)c2cc(N)ccc2c2ccc(N)cc21 | 5.01 µM (active) |  |
| O=C1NC(=O)N(c2ccccc2)C(=O)/C1=C/c1ccc([N+](=O)[O-])s1 | 8.91 µM (active) |  |
| OC(CNC1CCCCC1)c1ccccc1 (centres undefined) |  | 2.5% [at 12.7 µM] |
| CN(C)C(=O)Oc1ccc(NC(=O)N2CCOCC2)cc1 |  | 53.9% |
| CNCC[C@H](Oc1ccc(C(F)(F)F)cc1)c1ccccc1 |  | 4.7% [at 21.5 µM] and 32.2% [at 12.7 µM] |
| COC1=C[C@@H]2[C@@H]3Cc4ccc(OC)c(O)c4[C@]2(CCN3C)CC1=O |  | 23.7% [at 59 µM] |
| COC(=O)C1=C(c2ccc(C(C)=O)cc2)C[C@@H]2CC[C@H]1N2C(=O)NCCNC(C)=O |  | 23.2% [at 2.33 µM] |
| O=C(CN1CCCCC1)Nc1ccc(Br)cc1C(=O)c1ccccc1Cl |  | 8.1% |
| Cc1cccc(NC(=O)OC2CN3CCC2CC3)c1 (centres undefined) |  | -11.9% |

| Structure (SMILES) | Potency | activity, negative = inhibition |
| --- | --- | --- |
| COC(=O)N1C(c2ccccc2)C1c1ccccc1 (centres undefined) |  | 35.5% |
| CSc1ccc(C(=O)C2CCCN(Cc3ccn[nH]3)C2)cc1 (centres undefined) |  | -40.8% |
| Cc1cc(=O)oc2c(C)c(OCC(=O)N3CCN(Cc4ccc5c(c4)OCO5)CC3)ccc12 |  | 12.7% |
| Cc1cc(/C=C2/C(=O)NC(=O)N(Cc3ccco3)C2=O)c(C)n1-c1ccc(C(=O)O)cc1 | 35.5 µM (active) |  |
| Cc1ccnc(-n2c(C)cc(/C=C3\C(=O)NC(=S)N(C)C3=O)c2C)c1 | 6.31 µM (active) |  |
| CCN1C[C@@]2(COC)CC[C@H](OC)[C@]34[C@@H]1[C@]1(OCO[C@@]15C[C@@H](OC)C1C[C@H]3[C@H]5[C@@H]1OC)[C@H](O)[C@@H]24 |  | 26.9% [at 21.5 µM] |
| O=C(C1CCN(CC2CCCCC2)CC1)N1CCCC1 | 8.91 µM (active) |  |
| COc1ccc(-c2nn(CCC#N)cc2C(=O)O)cc1 |  | -18.2% |
| C/C=C/CC1(CC)C(=O)NC(=S)NC1=O |  | -10.4% |
| CCC(C)C(=O)O[C@@H]1C[C@@]2(C)C(c3ccoc3)OC(=O)CC23OC2(C)O[C@@]14[C@@]1(C)C(CC(=O)OC)C5(C)CC1(O)C(O)(C5OC(=O)C1(C)OC1C)C(OC(C)=O)[C@@]34O2 (some centres undefined) |  | -36.9% [at 2.33 µM] |
| Oc1cc2c(cc1CN1CCN(c3ccccc3)CC1)OCO2 | 10 µM (active) |  |
| COc1ccc(NC(=O)N2CCC3(CC2)OCCO3)c(OC)c1 |  | 18.8% |
| O=c1[nH]c(=O)n(-c2ccc(F)cc2)c(O)c1C=NCCN1CCCCC1 |  | 2.18% |
| CC(Cc1cccs1)NCc1ccc(Cl)cc1 (centres undefined) |  | -3.26% |
| CN(C)S(=O)(=O)c1cc(C(=O)N2CCC(C(=O)O)(c3ccccc3)CC2)ccc1Cl |  | 8.28% |
| O=C(NCC(c1cccnc1)N1CCN(c2ccccc2)CC1)Oc1ccccc1 (centres undefined) |  | 8.36% [at 59 µM] |
| CCOC(=O)C1CCN(Cc2coc3ccc(Cl)cc3c2=O)CC1 | 3.16 µM (active) |  |
| C[C@@]1([C@@H](NP(=O)(c2ccccc2)c2ccccc2)c2ccccc2)C[C@H]1CCO |  | 25.1% |
| CCN(CC)CCOC(=O)c1cc2cc(COC)ccc2o1 | 17.8 µM (active) |  |
| CC(=O)c1ccc(-c2ccc(Cn3c(C)nc4cc(N)c(C)nc43)cc2)cc1 | 15.8 µM (active) |  |

| Structure (SMILES) | Potency | activity, negative = inhibition |
| --- | --- | --- |
| Cc1ccc(C2CN(C)CC2C(=O)c2ccc(F)cc2)cc1 (centres undefined) |  | 7.75% |
| O=C1N=c2ccccc2=C/C1=C\c1c(O)[nH]c(=S)[nH]c1=O | 25.1 µM (active) |  |
| CN(C)CC1CCCCC1=O (centres undefined) |  | -0.643% [at 59 µM] |
| O=c1[nH]c(=O)n(CCc2ccccc2)c(O)c1/C=N/N1CCOCC1 |  | 4.98% |
| CSc1nc2ccc(C)cc2c(=O)n1-c1cccnc1 |  | 9.7% |
| Clc1ccc2nc3c(c(-c4ccccc4)c2c1)CNCC3 |  | -15.8% [at 59 µM] |
| CCCCCCN=C(CC)c1c(O)n(CCCC)c(=O)[nH]c1=O |  | -24.6% [at 12.7 µM] |
| CC(=O)NC(=O)NC(C)Cc1ccccc1 (centres undefined) |  | 4.15% |
| COC(=O)C1=C(c2cccc(OCc3ccccc3)c2)C[C@@H]2CC[C@H]1N2C(=O)NCc1ccc(Br)cc1 |  | -5.98% [at 0.501 µM] |
| CCN1CC2C3CCC(C)(O3)C2C1 (centres undefined) |  | -1.34% |
| CN1CCC(N(C)Cc2cccnc2)CC1 | 3.16 µM (active) |  |
| c1csc(CN2CCCC3(CCNCC3)C2)n1 |  | 7.82% [at 12.7 µM] |
| CC[C@]1(C)CC(=O)NC1=O |  | -2.16% [at 12.7 µM] |
| O=C(Nc1cccc(F)c1)N1CC[C@@]2(CCCN(C(=O)Oc3ccccc3)C2)C1 |  | -11.3% [at 12.7 µM] |
| COC(=O)c1ccc2[se]c(CC3CCCCC3)c(I)c2c1 |  | -2.16% [at 59 µM] |
| Cc1cccc(-n2c(C)nc3cc(C(=O)N4CCC5(CC4)OCCO5)ccc32)c1 |  | -27.9% |
| CC12CN3CC(C)(CN(C1)C3c1cccs1)C2 (centres undefined) |  | -3.29% |
| Cc1ccc(C(C)C)c(OCC(=O)N2CCN(CC(=O)N3CCOCC3)CC2)c1 |  | 28.3% [at 12.7 µM] |
| C[C@]12CC[C@H](O)C[C@@H]1CC[C@H]1[C@H]2CC[C@]2(C)C(=O)CC[C@@H]12 |  | 13.5% [at 21.5 µM] and 22.6% [at 21.5 µM] and 16.7% [at 21.5 µM] |
